Several values for one entry are separate records, joined by “and”; a condition that tells them apart may be missing. Equal values may be shown once. Results filed as inconclusive are left out. Activity calls are given as the source filed them. Unless noted, the call rests on the fitted dose curve; in most records, active means well fitted curve in either direction with a large enough effect (not every such curve was filed as active); inconclusive means small, poorly fitted or top-dose-only effect, or another doubt; inactive means flat fitted curve, though single readings scatter.
Experiments:
[1] = Stat Signaling Pathway (AID 446);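 further: ME-180 cervical cancer cells given 40 pM IL-6 alongside compound; SIE-controlled beta-lactamase reporter measured as 460/530 nm FRET emission ratio; on the % scale 0 is the no-effect control and ±100 the full control effect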
Summary of the method: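 FRET read-out (405 nm excitation, 460/530 nm emission) of a beta-lactamase reporter under a STAT-inducible element in ME-180 cervical carcinoma cells. Cells with compound receive 40 pM IL-6 for 5 h. Values are normalised to AC90 stimulation and AC90 JAK-inhibitor controls.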

[2] = biological target: Glucocorticoid receptor (Homo sapiens) (UniProt P04150); assay: GR-GFP Redistribution (AID 450;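 active means compounds whose dose series gives a full or clear partial fitted curve of increased nuclear translocation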; further: potency means the concentration at half of the fitted maximal effect); details: U2OS GR-GFP nuclear translocation, laser cytometry, 2 h
Sequence of Glucocorticoid receptor (Homo sapiens) (P04150 whole entry, looked up, the tested form may be a part): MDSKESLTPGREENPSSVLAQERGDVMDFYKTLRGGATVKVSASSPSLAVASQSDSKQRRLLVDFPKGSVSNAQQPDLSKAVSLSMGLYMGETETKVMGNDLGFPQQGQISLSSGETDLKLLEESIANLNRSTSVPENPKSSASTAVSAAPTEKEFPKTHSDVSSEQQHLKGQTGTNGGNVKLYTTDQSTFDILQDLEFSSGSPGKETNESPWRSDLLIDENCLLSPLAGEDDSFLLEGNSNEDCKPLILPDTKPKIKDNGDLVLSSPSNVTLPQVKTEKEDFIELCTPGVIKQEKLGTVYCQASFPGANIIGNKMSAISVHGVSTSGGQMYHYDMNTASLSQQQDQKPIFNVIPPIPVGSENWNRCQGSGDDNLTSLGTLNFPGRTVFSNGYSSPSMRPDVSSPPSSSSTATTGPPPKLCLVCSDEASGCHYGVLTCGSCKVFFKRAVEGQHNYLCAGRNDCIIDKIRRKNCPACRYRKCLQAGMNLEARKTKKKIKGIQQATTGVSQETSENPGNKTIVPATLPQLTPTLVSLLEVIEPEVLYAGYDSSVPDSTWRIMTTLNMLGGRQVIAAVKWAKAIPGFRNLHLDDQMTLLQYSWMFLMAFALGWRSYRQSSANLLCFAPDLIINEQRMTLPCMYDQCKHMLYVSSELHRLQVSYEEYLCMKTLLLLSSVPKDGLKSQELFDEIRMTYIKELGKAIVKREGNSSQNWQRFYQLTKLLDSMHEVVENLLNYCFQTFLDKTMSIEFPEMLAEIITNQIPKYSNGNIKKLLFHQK

[3] = biological target: Glucocorticoid receptor (Homo sapiens) (UniProt P04150); assay: GR-EFC Redistribution (AID 451; calls by dose curve; further: potency means the concentration at half of the fitted maximal effect); details: CHO-K1 GR-EFC translocation, beta-gal luminescence, 2 h
Summary of the method: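 CHO-K1 cells expressing nuclear EA and GR-ED fragments of b-gal; compounds titrated up to 46 uM final, 2 h at 37 C. GR nuclear translocation read as complemented b-gal luminescence after 1 h RT detection.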

[4] = biological target: Mitogen-activated protein kinase 10 (Mus musculus) (UniProt Q61831); assay: JNK3 AlphaScreen Assay (AID 530);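 further: kinase came from lysate of stimulated human HepG2 cells; signal reports phosphorylation of biotinylated GST-cJun 1-79 at Ser73 with 10 µM ATP; on the % scale 0 is the no-effect control and ±100 the full control effect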
Summary of the method: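 HepG2 lysate (IL-1b/TNFa pre-activated) + biotin-GST-cJun 1-79 + anti-pSer73 cJun; cpd titration, 15 min RT; ATP 10 uM start; Tris pH 7.6, MgCl2, DTT, vanadate; beads in EDTA buffer; AlphaScreen.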

[5] = Cell Viability - N2a (AID 540; active means well fitted curve in the direction sought with a large enough effect; an effect the other way counts as inactive or inconclusive;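 further: plate controls were DMSO alone for no effect and tamoxifen control for full effect; nearly all actives have a fitted effect of over 45% in size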)
Summary of the method: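 N2a mouse neuroblastoma, 1500 cells/well, 5 hr settle; compound 40 hr, 37 °C; CellTiter-Glo 20 min RT; luminescence; Hill-fit AC50.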

[6] = Cell Viability - NIH 3T3 (AID 541; active means well fitted curve in the direction sought with a large enough effect; an effect the other way counts as inactive or inconclusive;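 further: cells exposed to compound for 40 hours; plate controls were DMSO alone for no effect and tamoxifen positive control for full effect; nearly all actives have a fitted effect of over 25% in size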)
Summary of the method: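 qHTS format; 40 hr compound exposure, 37 °C; CellTiter-Glo luminescence (cellular ATP) read-out after 20 min at RT. Decrease in ATP = cytotoxicity; AC50 from standard Hill fit.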

[7] = Cell Viability - HUV-EC-C (AID 542; active means well fitted curve in the direction sought with a large enough effect; an effect the other way counts as inactive or inconclusive;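 further: cells exposed to compound for 40 hours; on the % scale 0 is the no-effect control and ±100 the full control effect; nearly all actives have a fitted effect of over 35% in size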)
Summary of the method: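 Luminescent ATP read-out (CellTiter-Glo, 20 min room temperature) after 40 hr compound treatment of HUV-EC-C cells at 37 °C. Concentration-response data fitted with the standard Hill equation to give AC50; tamoxifen and doxorubicin served as positive controls.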

[8] = Cell Viability - H-4-II-E (AID 543; active means well fitted curve in the direction sought with a large enough effect; an effect the other way counts as inactive or inconclusive;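 further: cells exposed to compound for 40 hours; on the % scale 0 is the no-effect control and ±100 the full control effect; nearly all actives have a fitted effect of over 35% in size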)
Summary of the method: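 qHTS, rat hepatoma H-4-II-E, 1500 cells/well; 40 hr compound exposure, 37 °C; CellTiter-Glo ATP luminescence after 20 min RT; AC50 by standard Hill fit.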

[9] = Cell Viability - SH-SY5Y (AID 544; active means well fitted curve in the direction sought with a large enough effect; an effect the other way counts as inactive or inconclusive;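 further: cells exposed to compound for 40 hours; 0% = DMSO alone and -100% = 100 µM tamoxifen; nearly all actives have a fitted effect of over 55% in size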); details: SH-SY5Y neuroblastoma cell viability; at 92.2 µM (top of the series)
Summary of the method: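 SH-SY5Y, 1500 cells/well, 5 hr pre-incubation 37 °C; cpd 40 hr 37 °C; CellTiter-Glo 20 min RT; luminescence (ATP) read. qHTS concentration-response, Hill fit → AC50. Tamoxifen, doxorubicin as positive controls.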

[10] = Cell Viability - Renal Proximal Tubule (AID 545; active means well fitted curve in the direction sought with a large enough effect; an effect the other way counts as inactive or inconclusive;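 further: cells exposed to compound for 40 hours; 0% = DMSO only and -100% = 100 µM tamoxifen; nearly all actives have a fitted effect of over 40% in size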)
Summary of the method: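 Primary rat renal proximal tubule cells (1000/well) were treated with compounds for 40 hr at 37 °C in complete medium. Intracellular ATP was measured by CellTiter-Glo luminescence, and AC50 values came from Hill-equation fits of concentration-response data.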

NS(=O)(=O)c1ccc(C(=O)O)cc1
inactive: outcome [1] | Potency [2] > 46 µM and > 20.6 µM | Potency [3] > 9.22 µM | outcome [4]

CCCNC(C)(C)COC(=O)c1ccccc1
inactive: outcome [1] | Potency [2] > 20.6 µM | Potency [3] > 20.6 µM | outcome [4]

Cc1c(N(C)C)c(=O)n(-c2ccccc2)n1C
inactive: outcome [1] | Potency [2] > 20.6 µM | Potency [3] > 20.6 µM | outcome [4] | outcome [5] | outcome [6] | outcome [7] | outcome [8] | viability change, negative = cytotoxic [9] -14.6% | outcome [10]

CN1CCCN=C1COC(=O)C(O)(c1ccccc1)C1CCCCC1 (centres undefined)
inactive: outcome [1] | Potency [2] > 20.6 µM

CN/C(=C\[N+](=O)[O-])NCCSCc1csc(CN(C)C)n1
inactive: outcome [1] | Potency [2] > 20.6 µM | Potency [3] > 20.6 µM | outcome [4]

CCN(CC)CCc1nc(-c2ccccc2)no1
inactive: outcome [1] | Potency [2] > 20.6 µM | Potency [3] > 20.6 µM | outcome [4]

Cc1cc(NC(=O)C2=C(O)c3ccccc3S(=O)(=O)N2C)no1
inactive: outcome [1] | Potency [2] > 20.6 µM | Potency [3] > 20.6 µM | outcome [4]

CC(=O)SC[C@@H](Cc1ccccc1)C(=O)NCC(=O)OCc1ccccc1
inactive: outcome [1] | Potency [2] > 20.6 µM | Potency [3] > 20.6 µM | outcome [4]

CCN(CC)CCOC(=O)C(c1ccccc1)c1ccccc1
inactive: outcome [1] | Potency [2] > 20.6 µM | Potency [3] > 20.6 µM | outcome [4]

Cc1c(NC(C)C)c(=O)n(-c2ccccc2)n1C
inactive: outcome [1] | Potency [2] > 20.6 µM | Potency [3] > 20.6 µM | outcome [4]

From PubChem BioAssay (NCATS)
